# In PubChem BioAssay (EPA / NIEHS):
# Inconclusive results are not listed. Active and inactive are the calls of the source. How the source made its calls: active means hit-call score of the fitted dose curve at least 0.9, where 1 is the maximum; inconclusive means response in the unintended direction; inactive means score below 0.9.
# Assays:
# [1] = target: human Neurokinin, NK2 Receptor, TACR2 (gene 6865) (UniProt P21452); assay: NVS_GPCR_hNK2: NovaScreen (NVS) G Protein-Coupled Receptor Assay for human Neurokinin, NK2 Receptor (AID 2283278);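 further: actives reduce bound radioligand signal relative to DMSO baseline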
# human Neurokinin, NK2 Receptor, TACR2 (gene 6865), sequence (P21452 whole entry, looked up): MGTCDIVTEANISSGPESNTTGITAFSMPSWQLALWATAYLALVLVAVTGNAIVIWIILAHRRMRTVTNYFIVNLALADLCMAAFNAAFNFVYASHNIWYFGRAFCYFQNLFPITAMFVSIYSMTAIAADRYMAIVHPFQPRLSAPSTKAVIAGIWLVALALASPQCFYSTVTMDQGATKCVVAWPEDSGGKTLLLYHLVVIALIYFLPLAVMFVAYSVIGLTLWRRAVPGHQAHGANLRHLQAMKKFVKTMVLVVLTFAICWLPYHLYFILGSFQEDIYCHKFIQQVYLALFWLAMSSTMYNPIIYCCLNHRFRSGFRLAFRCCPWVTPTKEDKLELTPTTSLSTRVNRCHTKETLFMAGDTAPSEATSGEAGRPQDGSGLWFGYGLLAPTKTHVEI
# Summary of the method: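 Filter-based scintillation counting measured radioligand bound to receptor extracted from CHO cells, 4 hours after compound addition. Chemicals screened first at 25 uM in duplicate, with actives retested in concentration series relative to DMSO.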
# [2] = test system: rabbit Platelet Activating Factor Receptor (PAF), gene 100354046; assay: NVS_GPCR_rabPAF: NovaScreen (NVS) G Protein-Coupled Receptor Assay for rabbit Platelet Activating Factor Receptor (PAF) (AID 2283287)
# Summary of the method: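 Rabbit platelet membrane preparation; radioligand displacement read by filter-based scintillation counting 1 h after dosing, loss of signal versus DMSO. Primary screen in duplicate at 25 uM, actives followed up in concentration series.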
# [3] = test system: 5-hydroxytryptamine receptor 2C (pig); assay: NVS_GPCR_p5HT2C: NovaScreen (NVS) G Protein-Coupled Receptor Assay for pig Serotonin, 5-Hydroxytryptamine Receptor 2C (5HT2C) (AID 2283288)
# Summary of the method: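 Radioligand displacement on membranes from pig choroid plexus, detected by filter scintillation counting after 1 h. Tested first at a single 25 uM in duplicate, then in concentration-response for actives; DMSO served as baseline.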
# [4] = target: mouse Cholecystokinin, CCK1 Receptor (CCKA), Cckar (gene 12425) (UniProt O08786); assay: NVS_GPCR_mCCKAPeripheral: NovaScreen (NVS) G Protein-Coupled Receptor Assay for mouse Cholecystokinin, CCK1 Receptor (CCKA) (AID 2283285)
# mouse Cholecystokinin, CCK1 Receptor (CCKA), Cckar (gene 12425), sequence (O08786 whole entry, looked up): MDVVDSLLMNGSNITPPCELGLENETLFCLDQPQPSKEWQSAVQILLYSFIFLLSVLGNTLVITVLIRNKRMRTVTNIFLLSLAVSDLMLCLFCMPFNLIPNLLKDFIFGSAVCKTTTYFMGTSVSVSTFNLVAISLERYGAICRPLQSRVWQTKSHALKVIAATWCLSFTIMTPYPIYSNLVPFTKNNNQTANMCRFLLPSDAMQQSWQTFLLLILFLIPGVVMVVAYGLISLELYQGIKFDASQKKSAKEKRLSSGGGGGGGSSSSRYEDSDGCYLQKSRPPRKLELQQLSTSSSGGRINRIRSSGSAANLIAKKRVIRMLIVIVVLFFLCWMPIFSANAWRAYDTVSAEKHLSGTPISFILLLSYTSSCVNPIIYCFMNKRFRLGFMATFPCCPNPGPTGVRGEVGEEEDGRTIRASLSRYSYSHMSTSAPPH
# Summary of the method: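 Chemicals were first screened in duplicate at 25 uM, with those meeting threshold (e.g., 30% inhibition) retested in singleton concentration series to 50 uM maximum. Binding of radioligand to mouse pancreatic membranes was read after 2 h by filtration and scintillation counting.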
# [5] = target: human Opioid Receptor Delta 1 (Opiate D1), OPRD1 (gene 4985) (UniProt P41143); assay: NVS_GPCR_hOpiate_D1: NovaScreen (NVS) G Protein-Coupled Receptor Assay for human Opioid Receptor Delta 1 (Opiate D1) (AID 2283280)
# human Opioid Receptor Delta 1 (Opiate D1), OPRD1 (gene 4985), sequence (P41143 whole entry, looked up): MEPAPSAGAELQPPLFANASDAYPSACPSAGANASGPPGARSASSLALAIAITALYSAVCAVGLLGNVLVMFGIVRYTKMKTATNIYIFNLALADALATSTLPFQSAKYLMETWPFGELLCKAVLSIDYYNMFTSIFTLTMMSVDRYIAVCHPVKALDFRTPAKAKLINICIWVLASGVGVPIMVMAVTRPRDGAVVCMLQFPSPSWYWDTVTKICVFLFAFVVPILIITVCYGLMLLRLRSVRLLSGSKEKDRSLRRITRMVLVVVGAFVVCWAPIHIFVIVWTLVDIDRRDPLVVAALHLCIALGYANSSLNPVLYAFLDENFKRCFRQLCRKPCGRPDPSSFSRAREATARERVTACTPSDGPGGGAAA
# Summary of the method: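 Membrane preparations from CHO cells bearing the human receptor were incubated 1 h with test chemical, and bound radioligand was counted after filtration. Actives from 25 uM duplicate screening were retested in concentration-response.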
# [6] = target: human Thromboxane A2 Receptor (TXA2), TBXA2R (gene 6915) (UniProt P21731); assay: NVS_GPCR_hTXA2: NovaScreen (NVS) G Protein-Coupled Receptor Assay for human Thromboxane A2 Receptor (TXA2) (AID 2283282);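 further: actives reduce bound radioligand signal relative to DMSO baseline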
# human Thromboxane A2 Receptor (TXA2), TBXA2R (gene 6915), sequence (P21731 whole entry, looked up): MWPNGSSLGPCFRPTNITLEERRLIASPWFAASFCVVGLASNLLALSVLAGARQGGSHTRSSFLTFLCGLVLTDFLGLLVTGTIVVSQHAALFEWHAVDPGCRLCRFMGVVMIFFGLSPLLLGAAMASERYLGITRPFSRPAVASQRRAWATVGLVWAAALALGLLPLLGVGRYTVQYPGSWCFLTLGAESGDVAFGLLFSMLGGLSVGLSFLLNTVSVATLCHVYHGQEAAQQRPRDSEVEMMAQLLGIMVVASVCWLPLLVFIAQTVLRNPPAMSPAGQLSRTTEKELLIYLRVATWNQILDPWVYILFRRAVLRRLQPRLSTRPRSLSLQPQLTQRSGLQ
# Summary of the method: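 Human platelet-derived receptor preparation incubated with test chemical and radiolabelled ligand for 1 hour, cell-free. Bound label was separated by filtration and counted; displacement relative to DMSO controls gave activity, screened at 25 uM, then titrated.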
# [7] = target: human Vasopressin 1A Receptor (V1A), AVPR1A (gene 552) (UniProt P37288); assay: NVS_GPCR_hV1A: NovaScreen (NVS) G Protein-Coupled Receptor Assay for human Vasopressin 1A Receptor (V1A) (AID 2283284)
# human Vasopressin 1A Receptor (V1A), AVPR1A (gene 552), sequence (P37288 whole entry, looked up): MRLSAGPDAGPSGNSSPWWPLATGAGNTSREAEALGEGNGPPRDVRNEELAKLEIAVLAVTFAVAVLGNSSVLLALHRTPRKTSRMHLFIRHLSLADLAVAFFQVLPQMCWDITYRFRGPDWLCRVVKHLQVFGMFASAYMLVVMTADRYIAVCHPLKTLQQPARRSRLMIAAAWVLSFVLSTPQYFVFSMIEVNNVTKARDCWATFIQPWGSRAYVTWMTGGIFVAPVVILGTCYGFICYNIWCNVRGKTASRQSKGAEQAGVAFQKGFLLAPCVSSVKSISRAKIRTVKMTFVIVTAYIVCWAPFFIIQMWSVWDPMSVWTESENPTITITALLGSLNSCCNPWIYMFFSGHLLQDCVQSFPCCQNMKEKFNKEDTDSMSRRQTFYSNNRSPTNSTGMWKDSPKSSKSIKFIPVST
# Summary of the method: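 Single-concentration duplicate screen at 25 uM, with concentration-response follow-up (top 50 uM) for actives. The assay measured displacement of a radioligand from human platelet-derived receptor after 1.5 h, detected by filtration and scintillation counting.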
# [8] = target: rat Serotonin, 5-Hydroxytryptamine Receptor 1 (5HT1), Non-Selective Binding, Htr1a (gene 24473) (UniProt P19327); assay: NVS_GPCR_r5HT1_NonSelective: NovaScreen (NVS) G Protein-Coupled Receptor Assay for rat Serotonin, 5-Hydroxytryptamine Receptor 1 (5HT1), Non-Selective Binding (AID 2283286)
# rat Serotonin, 5-Hydroxytryptamine Receptor 1 (5HT1), Non-Selective Binding, Htr1a (gene 24473), sequence (P19327 whole entry, looked up): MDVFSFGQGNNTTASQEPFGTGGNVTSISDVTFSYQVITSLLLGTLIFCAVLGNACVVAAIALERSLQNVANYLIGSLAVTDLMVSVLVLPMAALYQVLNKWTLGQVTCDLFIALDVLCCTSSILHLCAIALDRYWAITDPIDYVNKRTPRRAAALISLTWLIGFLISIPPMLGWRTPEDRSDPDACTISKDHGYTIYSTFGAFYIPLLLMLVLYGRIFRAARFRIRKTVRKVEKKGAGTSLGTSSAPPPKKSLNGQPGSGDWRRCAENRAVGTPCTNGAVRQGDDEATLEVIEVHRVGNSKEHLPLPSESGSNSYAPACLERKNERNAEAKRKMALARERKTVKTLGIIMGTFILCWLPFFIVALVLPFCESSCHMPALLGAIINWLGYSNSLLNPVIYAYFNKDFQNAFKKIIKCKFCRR
# Summary of the method: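 Binding of a radioligand to rat cortex membranes is read by filtration and scintillation counting after 1 h. Compounds were screened at 25 uM in duplicate. Actives were then titrated to a top of 50 uM. DMSO is the baseline.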
# [9] = target: human Orphanin, Opioid Related Nociceptin Receptor 1 (ORL1), OPRL1 (gene 4987) (UniProt P41146); assay: NVS_GPCR_hORL1: NovaScreen (NVS) G Protein-Coupled Receptor Assay for human Orphanin, Opioid Related Nociceptin Receptor 1 (ORL1) (AID 2283283)
# human Orphanin, Opioid Related Nociceptin Receptor 1 (ORL1), OPRL1 (gene 4987), sequence (P41146 whole entry, looked up): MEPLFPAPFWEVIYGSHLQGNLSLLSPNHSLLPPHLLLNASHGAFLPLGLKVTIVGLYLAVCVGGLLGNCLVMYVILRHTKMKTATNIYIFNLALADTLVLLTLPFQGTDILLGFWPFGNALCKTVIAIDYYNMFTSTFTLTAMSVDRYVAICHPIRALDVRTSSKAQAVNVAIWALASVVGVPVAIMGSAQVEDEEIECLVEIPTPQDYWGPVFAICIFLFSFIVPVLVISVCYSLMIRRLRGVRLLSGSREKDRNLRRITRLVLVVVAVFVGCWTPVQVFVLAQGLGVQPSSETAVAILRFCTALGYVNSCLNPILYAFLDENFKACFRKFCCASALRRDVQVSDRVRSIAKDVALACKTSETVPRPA
# Summary of the method: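 Cell-free binding using HEK293-derived receptor protein: radioligand displacement measured by filter scintillation 1 hour after dosing. Primary testing at 25 uM in duplicate, followed by singleton concentration series up to 50 uM; DMSO served as negative control.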
structure (smiles),measurement,setting,value
CC1(C)NC(=O)N(c2ccc([N+](=O)[O-])c(C(F)(F)F)c2)C1=O,outcome,[1],inactive
Clc1ccccc1C(c1ccccc1)(c1ccccc1)n1ccnc1,AC50,[2],0.621 µM (active)
O=c1ccc2ccccc2o1,outcome,[3],inactive
Oc1ccc2ccccc2c1,AC50,[3],9.86 µM (active)
Cc1cc2c(cc1C(F)(F)F)N(C(=O)Nc1ccc(Oc3cccnc3C)nc1)CC2,AC50,[4],13.3 µM (active)
same,AC50,[3],0.00211 µM (active)
CCCCCCCCOC(=O)c1cc(O)c(O)c(O)c1,AC50,[1],7.2 µM (active)
same,AC50,[5],16.4 µM (active)
CCN(Cc1cccnc1)C(=O)c1cccc(Cl)c1[C@]1(C)C(=O)N(Cc2ccc(OC)cc2OC)c2ccc(Cl)cc21,AC50,[5],2.01 µM (active)
same,AC50,[6],6.61 µM (active)
same,outcome,[7],inactive
same,AC50,[2],1.68 µM (active)
CC[C@@H]1C[C@H](N(Cc2cc(C(F)(F)F)cc(C(F)(F)F)c2)C(C)=O)c2cc(C(F)(F)F)ccc2N1C(=O)OC(C)C,outcome,[8],inactive
same,outcome,[2],inactive
Cc1cc(F)ccc1-c1cc(N2CC[C@@H](O)[C@H]2CO)ncc1N(C)C(=O)C(C)(C)c1cc(C(F)(F)F)cc(C(F)(F)F)c1,AC50,[1],0.181 µM (active)
same,AC50,[5],15.8 µM (active)
same,AC50,[4],4.08 µM (active)
same,AC50,[2],1.38 µM (active)
CCN(CC)C(=O)c1cc(S(=O)(=O)Cc2ccccc2)c(N2CCC(c3ccccc3)CC2)cc1N(CC)CCN(C)C,AC50,[1],4.95 µM (active)
same,AC50,[5],14.2 µM (active)
same,outcome,[6],inactive
same,AC50,[2],10.2 µM (active)
same,AC50,[3],7.94 µM (active)
COc1cccc([C@H](O)C2CCN(CCc3ccc(F)cc3)CC2)c1OC,AC50,[8],25 µM (active)
O=CCCCC=O,outcome,[1],inactive
c1ccc(C[n+]2cccc3ccccc32)cc1,outcome,[7],inactive
COc1cc(C(=O)NC2CCN(C)CC2)ccc1Nc1ncc2c(n1)N(C1CCCC1)CC(F)(F)C(=O)N2C,outcome,[1],inactive
same,outcome,[8],inactive
same,AC50,[2],0.76 µM (active)
same,AC50,[3],3.34 µM (active)
CC/C(=C(/CC)c1ccc(O)cc1)c1ccc(O)cc1,outcome,[5],inactive
same,AC50,[6],15.3 µM (active)
same,AC50,[9],11.4 µM (active)
same,AC50,[4],12.5 µM (active)
same,AC50,[3],22.1 µM (active)
Cc1oc2c(NC(=O)c3c(Cl)cccc3Cl)cccc2c1C(C)(C)O,outcome,[1],inactive
same,AC50,[2],5.98 µM (active)
CCN(Cc1cccc(S(=O)(=O)O)c1)c1ccc(C(=C2C=CC(=[N+](CC)Cc3cccc(S(=O)(=O)O)c3)C=C2)c2ccccc2S(=O)(=O)[O-])cc1,AC50,[6],8.17 µM (active)
CN(C)C(=O)C1(N2CCCCC2)CCN(CC[C@@]2(c3ccc(Cl)c(Cl)c3)CN(C(=O)c3ccccc3)CCO2)CC1,outcome,[1],inactive
same,AC50,[5],10.3 µM (active)
same,AC50,[9],4.88 µM (active)
same,AC50,[4],3.99 µM (active)
same,outcome,[8],inactive
same,AC50,[3],1.18 µM (active)
CC[C@H](NC(=O)c1cc(F)ccc1NS(=O)(=O)c1cccc2cccnc12)c1ccccc1,outcome,[5],inactive
O=C1c2ccccc2C(=O)N1CCc1noc(-c2ccc(CN3CCCCCC3)s2)n1,AC50,[1],12.3 µM (active)
same,AC50,[2],3.11 µM (active)
O=c1[nH]sc2ccccc12,AC50,[1],0.38 µM (active)
same,AC50,[9],3.2 µM (active)
same,AC50,[8],40.4 µM (active)
CC1=CC(=O)/C(=C(/C)O)C(=O)O1,outcome,[8],inactive
CCOC(=O)O[C@H](C)OC(=O)c1ccc2c(c1)cc(C(=O)NC1CCN(C(C)C)CC1)n2Cc1cc(-c2ccc(Cl)s2)on1,AC50,[1],3.38 µM (active)
same,AC50,[5],3.36 µM (active)
same,AC50,[6],23.6 µM (active)
same,AC50,[9],4.46 µM (active)
same,AC50,[4],22.9 µM (active)
same,AC50,[2],17.3 µM (active)
same,AC50,[3],21.3 µM (active)
CC(C)(C)c1cc(/C=C2\SC(N)=NC2=O)cc(C(C)(C)C)c1O,outcome,[3],inactive
CO[C@H]1/C=C/O[C@@]2(C)Oc3c(C)c(O)c4c(O)c(c(/C=N/N5CCN(C)CC5)c(O)c4c3C2=O)NC(=O)/C(C)=C\C=C\[C@H](C)[C@H](O)[C@@H](C)[C@@H](O)[C@@H](C)[C@H](OC(C)=O)[C@@H]1C,outcome,[6],inactive
CCCCCCCCOc1ccc(C(=O)c2ccccc2)c(O)c1,AC50,[6],25 µM (active)
CC(C)(C)c1csc(-c2cc3cc(OCc4ccccc4CC(=O)O)ccc3o2)n1,outcome,[5],inactive
same,outcome,[4],inactive
C[C@]12CC[C@@H]3c4ccc(O)cc4CC[C@H]3[C@@H]1CCC2=O,outcome,[5],inactive
CCCCOC(=O)c1ccc(O)cc1,AC50,[3],25 µM (active)
c1ccc2n[nH]nc2c1,outcome,[3],inactive
CN(C)c1ccc(C(=C2C=CC(=[N+](C)C)C=C2)c2ccc(N(C)C)cc2)cc1,AC50,[1],3.82 µM (active)
same,AC50,[5],8.5 µM (active)
same,AC50,[9],21.8 µM (active)
same,AC50,[4],10.8 µM (active)
same,AC50,[3],18.5 µM (active)
